# aSyn 5UTR inh = 5' untranslated region of α-synuclein, MLPCN primary screen; alpha-synuclein 5'UTR reporter, inhibitor activity; inhibition, % (tested at 7.5 µM); 300,000 compounds, 0.82% hits; in the data active means inhibition above about 60%; inconclusive means no clear call, values can overlap the other calls;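 further: H4 neuroglioblastoma cells stably carrying SNCA 5'UTR luciferase fusion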
# CSC inhib = blocks cancer stem cells; inhibition, % at 7.5 µM; cancer stem cell-like cells viability, luminescence; 300,000 compounds, 1.1% hits; in the data active means inhibition above about 75%; inconclusive means no clear call, values can overlap the other calls; tested in HMLE shEcad cells
# Beta apoptosis = beta cell apoptosis inhibition; INS-1E cytokine-induced death, ATP luminescence, 48 h; percent of positive-control rescue, neutral wells zero; 300,000 compounds, 0.8% hits; protection from apoptosis, % (no concentration beside the values);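 active means Every replicate reaches about 75%, or at least half do and their mean reaches it too, limit read from the data; inconclusive means At least half of replicates reach the limit but their mean does not; inactive means Under half of replicates reach the limit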;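 further: higher means more ATP so stronger rescue from cytokine killing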
# Bfl-1 A1 inh = inhibitors of the anti-apoptotic protein A1, read as caspase activation; MEF A1-2A-BIM cells, Caspase-Glo 3/7 luminescence, 3 h; percent of clofoctol response, vehicle zero; caspase activation, % (test concentration not listed); AID 2462; 330,000 compounds, 0.066% hits;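 active means over half of replicate activation scores above 10%, or exactly half above 10 with the replicate mean above 10; inconclusive means replicate mean below 10 yet half the replicates above 10; inactive means over half of replicates below 10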
# Mdm2 MdmX PPI = disrupts the human Mdm2-MdmX interaction; SaOS-2 split-luciferase Mdm2/MdmX complementation, luminescence; O15151+Q00987; 330,000 compounds, 3% hits; inhibition, % at 8 µM; AID 485346;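 active means inhibition of at least 50% at 8 µM in the primary screen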
# Mdm2 MdmX conf = confirmation of human Mdm2/MdmX interaction inhibitors; Mdm2-MdmX binding, luminescent assay; inhibition, % at 8 µM; AID 489028; shares compounds with Mdm2 MdmX PPI; 10,000 compounds, 55% hits; in the data active means inhibition above about 40%
# Full FLuc ctr = counter-screen for Mdm2/MdmX inhibitors: full-length luciferase; inhibition, % at 8 µM; SaOS-2 full-length luciferase counterscreen, luminescence; 6,200 compounds, 77% hits; shares compounds with Mdm2 MdmX PPI;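 active means mean inhibition at 8 µM reaching about 37%, which flags the compound as non-specific, limit read from the data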;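 further: p53-null SaOS-2 cells with luciferase driven by a doxycycline-inducible promoter; compound on cells about two nights before reading with doxycycline added after day one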
# Hits are given with their value; 0 = inactive; ? = inconclusive; - = no result shown. An excerpt weighted towards active compounds, which were near 4.1% of everything screened.
SMILES,aSyn 5UTR inh,CSC inhib,Beta apoptosis,Bfl-1 A1 inh,Mdm2 MdmX PPI,Mdm2 MdmX conf,Full FLuc ctr
CCc1cccc(N(C(=O)c2csnn2)C(C(=O)NC(C)(C)C)c2ccncc2)c1 (centres undefined),0,0,-,0,0,-,-
Cc1ccc(C(=O)N2N=C(c3ccc(Br)cc3)CC2c2ccccc2O)cc1 (centres undefined),0,112,78,0,75,0,-
COc1cc(/C=C/C(=O)OCC(=O)NCCN2C(=O)CSC2=O)ccc1OCC#N,-,0,0,0,0,-,-
Cc1ccc(C(=O)NN(C)c2nc3ccccc3nc2C(F)(F)F)cc1,0,0,-,0,69.9,53.7,61.4
Cc1ccc(N/N=C(\C#N)C(N)=S)cc1C,0,0,0,0,64,53,72
CCN(CC(=O)Nc1c(C(=O)OC)[nH]c2ccc(Cl)cc12)c1ccc2c(c1)OCO2,0,0,0,0,0,-,-
CC(C)CC(=O)NC(NC(=S)Nc1cccc2cccnc12)C(Cl)(Cl)Cl (centres undefined),0,0,0,0,0,-,-
CN(c1ccccc1)c1ccc(/C=C(\C#N)c2nnc3n2CCCCC3)cc1[N+](=O)[O-],0,80,0,0,66,0,-
COc1ccccc1C(=O)NCCC(=O)NC1CCC(C)CC1 (centres undefined),-,-,0,0,0,-,-
Cc1ccc(C(=O)c2cnc3cc4c(cc3c2S(=O)(=O)c2ccccc2)OCCO4)cc1,0,-,-,0,61,42,52
COc1cc(-c2c(-c3cc(OC)c(OC)c(OC)c3)noc2C)ccc1F,0,0,0,0,84,88,107
Cc1c(Nc2cc(Cl)c3nonc3c2[N+](=O)[O-])c(=O)n(-c2ccccc2)n1C,-,-,-,-,99,98,57
O=S(=O)(CC(CN1CCCCC1)N1CCCCC1)c1ccccc1 (centres undefined),0,0,0,0,72,66,0
O=C(O)c1sc2ncccc2c1OCc1ccccc1,0,0,0,0,0,-,-
CSc1nc(C2CC2)cc(-c2cccs2)c1C#N,0,0,0,0,88,79,79
CCc1nc2ccccc2c(C(=O)OCC(=O)Nc2cccc(S(=O)(=O)N3CCOCC3)c2)c1C,0,0,0,0,66,75,45
C=CCn1c(=O)c2c(nc3n2CC(C)CN3CCc2ccccc2)n(C)c1=O (centres undefined),0,0,0,0,0,-,-
CCn1c(SCC(=O)N/N=C/c2ccc(C)s2)nc2ccccc21,0,0,0,0,58.0,61.0,59.3
Cc1cnc(NC(=O)CN2CCN(c3ccccn3)CC2)s1,0,0,79,0,67,63,64
Cc1ccccc1NC(=O)NC1(C(=O)N2CCN(C)CC2)CCCCC1,0,0,0,0,0,-,-
Cc1sc2ncnc(Sc3nnnn3-c3ccccc3)c2c1C,0,0,0,0,88,48,0
COC(=O)Cc1ccc(OC(=O)c2cccc(S(=O)(=O)N3CCN(C)CC3)c2)cc1,0,0,0,0,0,-,-
O=C(C#Cc1ccccc1)Nc1cccc(F)c1,0,114,97,0,98,100,0
O=C1C2CCCCN2C(=O)N1CCCCN1CCN(c2cccc(Br)c2)CC1 (centres undefined),0,0,0,0,0,-,-
CCSCCOC(=O)C1=C(C)N(C)C(=O)NC1c1ccc2c(c1)OCO2 (centres undefined),0,0,0,0,0,-,-
SMILES,aSyn 5UTR inh,CSC inhib,Beta apoptosis,Bfl-1 A1 inh,Mdm2 MdmX PPI,Mdm2 MdmX conf,Full FLuc ctr
CC1CCN(CCNC(=O)c2ccc3c(=O)n(Cc4ccc(Cl)cc4)c(=S)[nH]c3c2)CC1,98,0,0,0,97,0,-
CC/C(=N/N=C(/CC)c1ccc(O)cc1)c1ccc(O)cc1,0,0,0,0,0,-,-
O=C(Nc1ccc(NC(=O)c2ccc(Cl)cc2Cl)cc1)c1cccs1,0,0,0,0,72,0,-
Oc1ccccc1CNc1cccc2cccnc12,0,0,0,0,0,-,-
Cc1ccccc1Oc1ncnc(N)c1[N+](=O)[O-],0,-,0,0,0,-,-
COc1cc2ccccc2cc1C(=O)NNC(=O)c1ccccc1O,0,0,0,0,55.7,48.0,40.4
O=C(/C=C/c1ccc2ccccc2n1)N1CCN(S(=O)(=O)c2ccccc2F)CC1,0,0,0,0,76,80,0
O=C(NC1CCCC1)C(c1ccncc1)N(C(=O)Cn1nnc(-c2ccccc2F)n1)c1cccc(F)c1 (centres undefined),0,0,0,0,0,-,-
Cc1ccc2nc(NC(=O)C3CCN(S(=O)(=O)c4cccs4)CC3)sc2c1,0,0,0,0,0,-,-
CCOC(=O)C1=C(COC(=O)/C=C/c2cc(OC)c(OC)c(OC)c2)NC(=O)NC1C (centres undefined),0,0,0,0,0,-,-
CN1C(=O)/C(=C/c2coc3ccc(O)cc3c2=O)SC1=S,0,0,0,0,0,-,-
Cn1cnnc1SCC(=O)NC1CC1,-,0,0,0,0,-,-
CN1CCc2c(sc(NC(=O)c3ccc([N+](=O)[O-])o3)c2C(N)=O)C1,86,0,0,0,94,89,55
O=C(Nc1ccc(Oc2ccc(NC(=O)Nc3ccc([N+](=O)[O-])cc3)cc2)cc1)Nc1ccc([N+](=O)[O-])cc1,91,0,110,0,95,66,76
CCN(CC)c1ccc2c(c1)OC(N)=C(C#N)C2c1cccnc1 (centres undefined),75,0,0,0,66,60,92
O=C(CN(c1cc(Cl)ccc1Cl)S(=O)(=O)c1ccccc1)N1CCOCC1,0,0,-,0,0,-,-
C#CCOCCOCCOCCNc1nc(N2CCN(C(=O)CCCCCCCCCCNC(=O)[C@@H](CCSC)n3cc(CCO)nn3)CC2)nc(N2CCN(C(=O)CCCCCCCCCCNC(=O)[C@H]([C@@H](C)CC)n3cc(CCCCCN)nn3)CC2)n1,-,0,98.8,0,92.1,0,-
COc1ccc(/C=N/NC(=O)c2cc3c(OC)ccc(OC)c3[nH]2)cc1O,68,0,0,0,61,47,90
O=C(CCl)c1ccc2c(c1)CCN2C(=O)C1CC1,0,0,0,0,80,0,0
O=C1CCC(=O)N1CCC(c1ccc(F)cc1)c1ccco1 (centres undefined),0,0,-,0,0,-,-
CCN(c1ccc(OC)cc1)c1ncnc2nc[nH]c12,0,0,0,0,63,66,36
Cc1cc(OCC(O)CNC(C)c2ccccc2)ccc1C(C)C (centres undefined),0,0,0,0,59,0,-
O=C(Nc1ccccc1Cl)C1CCCN(S(=O)(=O)c2cccc3cccnc23)C1 (centres undefined),0,0,0,?,0,-,-
COc1cc(NS(=O)(=O)c2ccc(OC)c(C)c2C)c(OC)cc1Cl,0,0,0,0,51,55,63
CNC[C@H](CC1CCCCC1)NC[C@H](CO)NCCc1cccc(C(F)(F)F)c1,0,132,0,0,99,97,58
CCN(CC)CCNC(=O)c1ccc(NC(=O)c2cn(-c3ccc(F)cc3)nc2-c2cccc(OC)c2)cc1,0,0,0,0,96.4,58.2,0
CCC(C)NC(=O)c1c(N)n(/N=C/c2cccnc2)c2nc3ccccc3nc12 (centres undefined),0,0,0,0,64.8,59.5,60.6
CN(C)S(=O)(=O)c1ccc2nc(NC(=O)c3cccnc3)sc2c1,0,0,0,0,0,-,-

# Screens (PubChem)
